Some test systems named below: DU-145 prostate; K-562 leukemia; MALME-3M melanoma; MDA-MB-231 breast; RXF 393 renal; SF-268 CNS; SF-295 CNS; SF-539 CNS; UACC-257 melanoma; M14 melanoma.
Common to all, as to test: NCI-60 one-dose screen, 48 h (100 = growth as untreated, 0 = no growth, -100 = all killed)
Common to all, as to conditions: 10 µM unless noted

SMILES strings stand for the structures. “And” between values parts separate entries of the source, which are not always exact repeats. Equal entries are not always repeated. This is part of a sample that, as a whole, favours compounds with a hit. Of some 83,000 tested, about 20% had one in any assay.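 Single-dose data. Exposure time 48 hours. Values below 10 considered active.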 Values without a mark were called inactive. The source made the active and inactive calls.

The text below walks through data of PubChem BioAssay (NCI).

`Nc1cc(N)c(N)cc1N`: the growth was 109% in the experiment with DU-145 prostate; 9.58% (active) in the experiment with K-562 leukemia; 62% with MALME-3M melanoma; 89.6% in the experiment on MDA-MB-231 breast; 51.3% in the experiment on RXF 393 renal; 74.2% in the experiment on SF-268 CNS. For the same compound, the growth was 87.8% in the experiment with SF-295 CNS, -3.2% (active) in the experiment with SF-539 CNS and -46.4% (active) in the experiment on UACC-257 melanoma.
`COc1ccc(C(=O)CC(c2ccccc2)C(C#N)c2ccccc2)cc1` (centres undefined): the growth was 92.2% in the experiment with DU-145 prostate; 80.7% in the experiment with K-562 leukemia; 97.2% with MALME-3M melanoma; 81% in the experiment on MDA-MB-231 breast; 99.5% in the experiment on RXF 393 renal; 86.3% in the experiment with SF-268 CNS. Further, the growth was 96.3% with SF-295 CNS, 97.7% in the experiment with SF-539 CNS and 87.7% in the experiment on UACC-257 melanoma.
`CC1=C/C(O)CC(=O)Cc2nc(co2)C(=O)N2CCC=C2C(=O)OC(C(C)C)C(C)/C=C\C(=O)NC/C=C\1` (centres undefined): the growth is 90.7% in the experiment on DU-145 prostate; 48.4% in the experiment on K-562 leukemia; 125% with MALME-3M melanoma; 98.6% in the experiment on MDA-MB-231 breast; 93.6% in the experiment on RXF 393 renal; 93.3% in the experiment with SF-268 CNS. Further, the growth with SF-295 CNS was 101%; in the experiment on SF-539 CNS, 104%; with UACC-257 melanoma it was 75.4%; with M14 melanoma, 15.4%.
Regarding `c1ccc(CNCCNCc2ccccc2)cc1`, the growth in the experiment with DU-145 prostate was 114%; in the experiment with K-562 leukemia, 98.1%; in the experiment with MALME-3M melanoma, 109%; in the experiment on MDA-MB-231 breast it was 118%; with RXF 393 renal, 104%; with SF-268 CNS, 120%. Further, the growth with SF-295 CNS was 90.8%; with SF-539 CNS it was 101%; in the experiment on UACC-257 melanoma, 117%.
Consider `CC(=O)OCC1OC(OC(C)=O)C(OC(C)=O)C(OC(C)=O)C1OC(C)=O` (centres undefined), for which the growth in the experiment on DU-145 prostate was 107% and 102%; in the experiment with K-562 leukemia, 111% and 95.9%; in the experiment on MALME-3M melanoma it was 99.8%; with MDA-MB-231 breast, 124% and 109%; in the experiment on RXF 393 renal it was 102% and 106%; with SF-268 CNS, 108% and 99%. Further, the growth is 98.2% in the experiment with SF-295 CNS; 99.6% and 103% in the experiment with SF-539 CNS; 95.4% and 101% in the experiment on UACC-257 melanoma.
`Cc1ccc(S(=O)(=O)c2ccccc2)cc1`: the growth in the experiment with DU-145 prostate is 26.3%; in the experiment with K-562 leukemia, 23.2%; with MALME-3M melanoma it was 66.6%; in the experiment with MDA-MB-231 breast, 50%; in the experiment with RXF 393 renal it was 39.3%; in the experiment with SF-268 CNS it was 47.9%. For the same compound, the growth in the experiment on SF-295 CNS was 2.7% (active); with SF-539 CNS it was 28.7%; in the experiment with UACC-257 melanoma it was 8.5% (active).
Take `Cc1cc(-c2ccc(N=Nc3ccc4c(S(=O)(=O)O)cc(S(=O)(=O)O)c(N)c4c3O)c(C)c2)ccc1N=Nc1ccc2c(S(=O)(=O)O)cc(S(=O)(=O)O)c(N)c2c1O`: the growth is 105% in the experiment with DU-145 prostate; 90.8% with K-562 leukemia; 107% with MALME-3M melanoma; 110% in the experiment with MDA-MB-231 breast; 101% in the experiment on RXF 393 renal; 102% in the experiment on SF-268 CNS. In addition, the growth in the experiment with SF-295 CNS was 93.7%; in the experiment with SF-539 CNS, 90.8%; in the experiment with UACC-257 melanoma, 105%.
Consider `O=c1n(CC2CO2)c(=O)n(CC2CO2)c(=O)n1CC1CO1` (centres undefined), for which the growth in the experiment with DU-145 prostate was 25.7%; in the experiment on K-562 leukemia it was 81.3%; with MALME-3M melanoma, 70.7%; with MDA-MB-231 breast, 107%; in the experiment with RXF 393 renal, 64.2%; in the experiment with SF-268 CNS, 47.9%. Besides, the growth was 13.9% with SF-295 CNS, 28.6% in the experiment on SF-539 CNS and 61.4% in the experiment on UACC-257 melanoma.
On to `CCCCOC(=O)/C=C\C(=O)NC(N)=O`, for which the growth in the experiment on DU-145 prostate was 91.1%; with K-562 leukemia, 82.3%; in the experiment with MALME-3M melanoma, 92.3%; in the experiment with MDA-MB-231 breast, 75.5%; with RXF 393 renal, -13.6% (active); in the experiment on SF-268 CNS it was 96.6%. For the same compound, the growth in the experiment on SF-295 CNS is 103%; in the experiment with SF-539 CNS, 95.7%; in the experiment on UACC-257 melanoma, 77.8%.
As for `OC1COC(OCc2ccccc2)C(O)C1O` (centres undefined), the growth in the experiment with DU-145 prostate is 105%; in the experiment with K-562 leukemia, 97.9%; in the experiment on MALME-3M melanoma it was 78.7%; in the experiment with MDA-MB-231 breast it was 109%; in the experiment with RXF 393 renal, 103%; in the experiment on SF-268 CNS, 106%. In addition, the growth was 101% in the experiment with SF-295 CNS and 105% in the experiment with SF-539 CNS.
`CC1CCC(C(C)C)C(NNC(N)=O)C1` (centres undefined): the growth is 106% in the experiment on DU-145 prostate; 101% with K-562 leukemia; 110% with MALME-3M melanoma; 97.5% in the experiment with MDA-MB-231 breast; 101% with RXF 393 renal; 106% in the experiment on SF-268 CNS. Further, the growth with SF-295 CNS is 103%; in the experiment on SF-539 CNS, 110%; in the experiment on UACC-257 melanoma, 87.3%.
Consider `CN(C)CC1CCCCCC(CN(C)C)C1=O` (centres undefined), for which the growth with DU-145 prostate was 16.3%; in the experiment with K-562 leukemia it was 0.401% (active); in the experiment on MALME-3M melanoma, -29.8% (active); in the experiment with MDA-MB-231 breast, 86.2%; in the experiment on RXF 393 renal, -5.99% (active); with SF-268 CNS it was 97%. Further, the growth with SF-295 CNS is 76.8%; in the experiment on SF-539 CNS it was 113%; in the experiment on UACC-257 melanoma, 53.1%; in the experiment on M14 melanoma it was 77.4%.
